# From paper PMC7862700, “An all-to-all approach to the identification of sequence-specific readers for epigenetic DNA modifications on cytosine”
# Columns and labels:
# Assay in all cases: DAPPL (digital affinity profiling via proximity ligation, sequencing); 10 mM Tris-HCl pH 7.5, 50 mM NaCl, 1 mM DTT, 4% glycerol, room temperature, 30 min; GST-TFs on glutathione beads, 16-mer random dsDNA library, 0.1% formaldehyde crosslink after washing; high values mean tight binding
# Conditions in all cases: protein: recombinant; tags: N-terminal GST; dsDNA, one strand shown
# GABPA = target: T1, GABPA (Homo sapiens, UniProt Q06546 1-454)
# T1 sequence: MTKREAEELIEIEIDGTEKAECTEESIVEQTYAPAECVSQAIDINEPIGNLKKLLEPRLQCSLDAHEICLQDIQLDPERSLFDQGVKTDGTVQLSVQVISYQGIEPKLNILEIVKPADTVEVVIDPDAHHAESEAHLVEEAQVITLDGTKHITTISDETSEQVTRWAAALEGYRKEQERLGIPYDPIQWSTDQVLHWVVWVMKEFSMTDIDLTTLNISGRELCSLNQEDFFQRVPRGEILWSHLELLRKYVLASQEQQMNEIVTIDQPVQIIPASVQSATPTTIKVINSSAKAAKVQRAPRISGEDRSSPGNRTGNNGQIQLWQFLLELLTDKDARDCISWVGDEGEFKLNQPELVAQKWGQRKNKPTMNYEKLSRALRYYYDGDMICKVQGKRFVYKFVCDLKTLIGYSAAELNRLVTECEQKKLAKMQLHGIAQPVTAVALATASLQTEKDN
# Method in brief: (§1)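 Binding signal is each hexamer's read frequency for a factor divided by its frequency in the tag-only sample. The factors were GST-fused human transcription factors from yeast, captured on glutathione beads, DNA-barcoded and pooled with that sample. Pools were incubated with 200 nmole of a random double-stranded 16-mer DNA library in Tris/NaCl/DTT/glycerol buffer at room temperature for 30 min, then washed, crosslinked with 0.1% formaldehyde, proximity-ligated with BsaI/T4 ligase (1 h, 37 °C), PCR-amplified and sequenced on an Illumina NextSeq500.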
# ERG = target: T2, ERG (Homo sapiens, UniProt P11308 1-479)
# T2 sequence: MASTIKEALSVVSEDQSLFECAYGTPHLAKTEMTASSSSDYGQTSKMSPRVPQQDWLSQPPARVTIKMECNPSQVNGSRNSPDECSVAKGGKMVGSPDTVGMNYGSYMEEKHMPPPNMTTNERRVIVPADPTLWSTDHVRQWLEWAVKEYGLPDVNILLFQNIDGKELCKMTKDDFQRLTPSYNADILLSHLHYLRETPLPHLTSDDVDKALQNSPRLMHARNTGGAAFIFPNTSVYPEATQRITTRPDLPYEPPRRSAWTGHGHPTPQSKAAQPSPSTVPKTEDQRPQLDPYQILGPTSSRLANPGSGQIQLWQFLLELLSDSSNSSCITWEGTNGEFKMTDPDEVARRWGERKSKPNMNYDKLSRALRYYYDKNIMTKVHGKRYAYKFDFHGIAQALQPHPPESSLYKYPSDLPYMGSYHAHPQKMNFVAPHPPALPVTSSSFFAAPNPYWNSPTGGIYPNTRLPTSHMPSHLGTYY
# Method in brief: as §1
# ELF1 = ELF1 (Homo sapiens, UniProt P32519 1-619)
# ELF1, sequence (P32519 whole entry): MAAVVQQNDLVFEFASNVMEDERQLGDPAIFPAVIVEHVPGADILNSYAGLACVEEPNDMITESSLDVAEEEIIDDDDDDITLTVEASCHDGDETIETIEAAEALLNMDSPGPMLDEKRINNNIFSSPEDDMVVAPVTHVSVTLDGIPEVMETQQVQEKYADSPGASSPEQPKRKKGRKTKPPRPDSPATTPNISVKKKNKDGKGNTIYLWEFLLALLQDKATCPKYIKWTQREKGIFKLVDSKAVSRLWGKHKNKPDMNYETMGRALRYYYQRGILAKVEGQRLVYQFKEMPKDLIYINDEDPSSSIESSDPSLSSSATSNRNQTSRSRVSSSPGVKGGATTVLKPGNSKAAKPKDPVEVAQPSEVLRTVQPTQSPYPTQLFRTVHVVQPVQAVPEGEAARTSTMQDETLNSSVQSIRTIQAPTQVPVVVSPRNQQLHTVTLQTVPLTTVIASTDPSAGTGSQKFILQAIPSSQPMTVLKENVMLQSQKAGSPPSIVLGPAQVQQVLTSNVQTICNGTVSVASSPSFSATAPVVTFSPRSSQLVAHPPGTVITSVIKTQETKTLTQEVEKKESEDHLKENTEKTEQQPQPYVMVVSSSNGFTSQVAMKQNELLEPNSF
# Method in brief: as §1
# SPI1 = SPI1 (Homo sapiens, UniProt P17947 1-270)
# Method in brief: as §1
# SPIB = SPIB (Homo sapiens, UniProt Q01892 1-262)
# SPIB, sequence (Q01892 whole entry): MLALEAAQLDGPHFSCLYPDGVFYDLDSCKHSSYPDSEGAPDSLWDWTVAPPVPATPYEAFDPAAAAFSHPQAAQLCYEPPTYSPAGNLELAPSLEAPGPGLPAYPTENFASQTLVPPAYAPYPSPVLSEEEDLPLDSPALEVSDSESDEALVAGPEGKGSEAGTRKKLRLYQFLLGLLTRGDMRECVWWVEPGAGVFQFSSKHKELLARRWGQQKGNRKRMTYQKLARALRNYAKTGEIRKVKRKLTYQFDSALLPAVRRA
# Method in brief: as §1
# ELK3 = target: T3, ELK3 (Homo sapiens, UniProt P41970 1-407)
# T3 sequence: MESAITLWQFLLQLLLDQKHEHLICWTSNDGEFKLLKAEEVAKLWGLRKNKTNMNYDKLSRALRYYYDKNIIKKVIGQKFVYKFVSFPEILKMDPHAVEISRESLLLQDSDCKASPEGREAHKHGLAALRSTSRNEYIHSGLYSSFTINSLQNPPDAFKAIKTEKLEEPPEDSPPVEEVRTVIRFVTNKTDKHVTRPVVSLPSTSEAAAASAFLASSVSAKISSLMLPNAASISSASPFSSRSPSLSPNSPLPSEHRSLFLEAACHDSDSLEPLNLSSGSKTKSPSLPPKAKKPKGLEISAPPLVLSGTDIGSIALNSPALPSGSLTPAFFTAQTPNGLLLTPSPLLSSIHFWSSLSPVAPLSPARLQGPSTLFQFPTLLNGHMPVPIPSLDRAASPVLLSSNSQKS
# Method in brief: as §1
# FEV = target: T4, FEV (Homo sapiens, UniProt Q99581 1-238)
# T4 sequence: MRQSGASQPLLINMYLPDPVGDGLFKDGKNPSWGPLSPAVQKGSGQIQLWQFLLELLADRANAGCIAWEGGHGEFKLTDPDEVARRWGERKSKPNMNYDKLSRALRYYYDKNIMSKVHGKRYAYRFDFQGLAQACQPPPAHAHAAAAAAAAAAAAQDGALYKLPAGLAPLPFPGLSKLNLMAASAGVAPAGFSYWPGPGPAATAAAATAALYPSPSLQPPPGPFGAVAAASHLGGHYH
# Method in brief: as §1
# SPIC = target: T5, SPIC (Homo sapiens, UniProt Q8N5J4 1-248)
# T5 sequence: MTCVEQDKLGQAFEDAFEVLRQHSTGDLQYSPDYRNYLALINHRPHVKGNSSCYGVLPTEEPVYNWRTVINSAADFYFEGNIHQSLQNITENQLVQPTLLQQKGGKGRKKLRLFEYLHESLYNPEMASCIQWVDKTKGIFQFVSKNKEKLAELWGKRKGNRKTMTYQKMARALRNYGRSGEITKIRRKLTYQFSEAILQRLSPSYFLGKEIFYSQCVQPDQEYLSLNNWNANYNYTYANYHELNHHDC
# Method in brief: as §1
# ELF4 = ELF4 (Homo sapiens, UniProt Q99607 1-663)
# ELF4, sequence (Q99607 whole entry): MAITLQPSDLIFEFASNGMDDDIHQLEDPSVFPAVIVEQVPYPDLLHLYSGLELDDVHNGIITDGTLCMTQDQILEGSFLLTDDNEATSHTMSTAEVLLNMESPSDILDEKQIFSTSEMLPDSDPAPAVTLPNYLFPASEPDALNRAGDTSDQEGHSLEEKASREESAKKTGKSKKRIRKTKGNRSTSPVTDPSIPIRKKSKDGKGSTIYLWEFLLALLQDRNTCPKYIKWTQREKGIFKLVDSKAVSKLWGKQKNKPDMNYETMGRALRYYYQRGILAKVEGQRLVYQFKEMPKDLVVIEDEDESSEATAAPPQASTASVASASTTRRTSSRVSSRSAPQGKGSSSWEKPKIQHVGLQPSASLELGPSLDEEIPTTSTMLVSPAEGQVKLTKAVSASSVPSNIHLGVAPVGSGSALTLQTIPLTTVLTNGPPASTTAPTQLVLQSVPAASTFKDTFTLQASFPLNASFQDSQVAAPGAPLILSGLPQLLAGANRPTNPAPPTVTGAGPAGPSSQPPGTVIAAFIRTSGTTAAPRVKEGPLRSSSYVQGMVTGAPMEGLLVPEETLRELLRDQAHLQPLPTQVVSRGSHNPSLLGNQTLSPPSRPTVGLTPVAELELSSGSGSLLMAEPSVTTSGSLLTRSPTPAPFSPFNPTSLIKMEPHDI
# Method in brief: as §1
# ELK4 = target: T6, ELK4 (Homo sapiens, UniProt P28324-2 1-405)
# T6 sequence: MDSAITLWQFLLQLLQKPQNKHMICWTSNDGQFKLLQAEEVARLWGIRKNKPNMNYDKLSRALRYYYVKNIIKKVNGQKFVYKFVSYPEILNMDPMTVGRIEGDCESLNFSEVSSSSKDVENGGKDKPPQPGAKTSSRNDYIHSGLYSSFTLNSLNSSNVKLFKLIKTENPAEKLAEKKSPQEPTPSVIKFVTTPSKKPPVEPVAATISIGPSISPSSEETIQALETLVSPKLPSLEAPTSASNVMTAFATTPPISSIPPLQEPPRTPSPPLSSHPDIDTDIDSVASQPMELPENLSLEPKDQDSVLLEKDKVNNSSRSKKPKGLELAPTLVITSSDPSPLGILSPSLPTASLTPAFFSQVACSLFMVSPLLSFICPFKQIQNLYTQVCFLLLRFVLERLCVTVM
# Method in brief: as §1
# ELF3 = target: T7, ELF3 (Homo sapiens, UniProt P78545 1-371)
# T7 sequence: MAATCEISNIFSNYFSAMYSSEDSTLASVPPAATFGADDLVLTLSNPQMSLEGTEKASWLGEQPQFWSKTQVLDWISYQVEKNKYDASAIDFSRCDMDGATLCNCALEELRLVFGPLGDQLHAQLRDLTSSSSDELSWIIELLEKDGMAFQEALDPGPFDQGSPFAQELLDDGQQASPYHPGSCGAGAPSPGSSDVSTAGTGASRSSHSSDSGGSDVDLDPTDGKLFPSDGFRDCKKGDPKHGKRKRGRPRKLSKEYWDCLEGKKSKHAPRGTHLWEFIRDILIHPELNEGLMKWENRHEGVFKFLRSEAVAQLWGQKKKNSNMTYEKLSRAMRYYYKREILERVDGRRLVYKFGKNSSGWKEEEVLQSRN
# Method in brief: as §1
# ETS2 = target: T8, ETS2 (Homo sapiens, UniProt P15036 1-469)
# T8 sequence: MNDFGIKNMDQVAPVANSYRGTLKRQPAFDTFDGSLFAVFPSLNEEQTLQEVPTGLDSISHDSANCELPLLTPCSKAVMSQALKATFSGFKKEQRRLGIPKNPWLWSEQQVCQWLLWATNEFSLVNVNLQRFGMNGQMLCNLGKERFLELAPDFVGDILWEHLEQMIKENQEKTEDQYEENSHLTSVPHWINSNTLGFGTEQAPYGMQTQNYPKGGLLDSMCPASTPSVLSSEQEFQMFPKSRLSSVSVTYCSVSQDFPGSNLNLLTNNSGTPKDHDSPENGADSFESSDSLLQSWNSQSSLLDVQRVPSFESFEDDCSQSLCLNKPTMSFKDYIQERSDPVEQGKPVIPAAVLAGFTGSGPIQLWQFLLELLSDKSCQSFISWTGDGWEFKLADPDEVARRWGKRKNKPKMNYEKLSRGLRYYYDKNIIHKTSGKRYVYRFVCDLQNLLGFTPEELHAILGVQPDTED
# Method in brief: as §1
# ETV7 = target: T9, ETV7 (Homo sapiens, UniProt Q9Y603 1-341)
# T9 sequence: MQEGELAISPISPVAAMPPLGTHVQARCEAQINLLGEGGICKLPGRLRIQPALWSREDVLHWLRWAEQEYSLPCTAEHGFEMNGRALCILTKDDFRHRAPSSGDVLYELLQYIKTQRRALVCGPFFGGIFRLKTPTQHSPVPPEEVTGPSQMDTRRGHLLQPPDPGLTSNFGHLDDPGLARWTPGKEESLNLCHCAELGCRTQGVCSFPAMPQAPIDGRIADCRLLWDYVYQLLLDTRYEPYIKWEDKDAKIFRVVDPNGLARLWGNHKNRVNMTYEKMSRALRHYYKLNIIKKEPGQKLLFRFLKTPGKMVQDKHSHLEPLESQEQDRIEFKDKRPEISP
# Method in brief: as §1
# ETV6 = ETV6 (Homo sapiens, UniProt P41212 1-452)
# ETV6, sequence (P41212 whole entry): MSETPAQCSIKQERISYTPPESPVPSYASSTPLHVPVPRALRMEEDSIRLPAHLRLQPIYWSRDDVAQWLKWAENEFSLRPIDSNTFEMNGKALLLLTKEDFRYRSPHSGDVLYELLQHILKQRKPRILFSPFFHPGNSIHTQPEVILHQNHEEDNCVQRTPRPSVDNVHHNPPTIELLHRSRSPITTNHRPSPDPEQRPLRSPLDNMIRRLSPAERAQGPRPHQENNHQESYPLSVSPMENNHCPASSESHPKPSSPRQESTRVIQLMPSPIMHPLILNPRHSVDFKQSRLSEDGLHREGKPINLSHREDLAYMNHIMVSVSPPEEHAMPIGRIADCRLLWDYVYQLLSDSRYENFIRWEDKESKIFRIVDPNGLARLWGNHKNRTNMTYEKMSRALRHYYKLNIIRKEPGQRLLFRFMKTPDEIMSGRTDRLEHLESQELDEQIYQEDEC
# Method in brief: as §1
sequence,measurement,setting,value
GTGGCC,binding signal,GABPA,"1.06 fold enrichment (6-mer frequency, TF over GST control)"
same,binding signal,ERG,"1.1 fold enrichment (6-mer frequency, TF over GST control)"
same,binding signal,ELF1,"1.05 fold enrichment (6-mer frequency, TF over GST control)"
same,binding signal,SPI1,"1.2 fold enrichment (6-mer frequency, TF over GST control)"
same,binding signal,SPIB,"1.2 fold enrichment (6-mer frequency, TF over GST control)"
same,binding signal,ELK3,"1.22 fold enrichment (6-mer frequency, TF over GST control)"
same,binding signal,FEV,"1.14 fold enrichment (6-mer frequency, TF over GST control)"
same,binding signal,SPIC,"1.02 fold enrichment (6-mer frequency, TF over GST control)"
same,binding signal,ELF4,"1.02 fold enrichment (6-mer frequency, TF over GST control)"
same,binding signal,ELK4,"1.03 fold enrichment (6-mer frequency, TF over GST control)"
same,binding signal,ELF3,"1.09 fold enrichment (6-mer frequency, TF over GST control)"
same,binding signal,ETS2,"1.01 fold enrichment (6-mer frequency, TF over GST control)"
same,binding signal,ETV7,"1.01 fold enrichment (6-mer frequency, TF over GST control)"
same,binding signal,ETV6,"1.1 fold enrichment (6-mer frequency, TF over GST control)"
